We go through 39 molecules from the supplement of paper PMC4894684.

Where a name gives a salt, the structure may show the parent alone. ± gives the standard deviation of the averaged measurements.

The subject of this test is Toxoplasma gondii RH (in HFF). The test can be described thus: parasite growth relative to the screen mean (all compounds = 100%); higher = less inhibition of parasite growth. To be noted: 5 µM; 72 h; oxygen 21 %. In a few lines:
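Growth values are relative to the mean of the whole screen and averaged over duplicate screens, with all compounds together set to 100%. Parasites (RH β-Gal–GFP Toxoplasma, MOI 1:5) were added within 2 h of pinning compounds at 5 µM final onto confluent human foreskin fibroblasts and grown 72 h at 21% O2. Parasite number came from CPRG β-Gal readings against in-plate standard curves.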
Molecule `COc1cc(NC(=O)c2ccccn2)ccc1Cl` had a parasite growth of 91.2 ± 30%. With `CCCCC1CCC(c2nc(-c3ccncc3)no2)CC1` (centres undefined) the figure was 81.9 ± 14%; with `N[C@H](C(=O)O)[C@H](OCc1ccccc1)C(=O)O` (racemic), 80.3 ± 61%; with `N=C(N)SCCc1c[nH]cn1` [Imetit dihydrobromide], 91.9 ± 21%. The result for `C[N+](C)(C)CC[N+]1(C)Cc2c(Cl)c(Cl)c(Cl)c(Cl)c2C1` [Chlorisondamine diiodide] reads 168 ± 14%; that for `CC(C)C[C@H](NC(=O)N1CCCCCC1)C(=O)N[C@H](Cc1cn(C)c2ccccc12)C(=O)N[C@H](Cc1ccccn1)C(=O)O`, 98.9 ± 45%; that for `O=c1cc(N2CCOCC2)oc2c(-c3ccccc3)cccc12`, 129 ± 26%. As for `COc1nc(C)nc(Cl)c1NC1=NCCN1` [Moxonidine hydrochloride], the parasite growth was 108 ± 27%. In the case of `CC(C)NCC(O)c1ccc(NS(C)(=O)=O)cc1` (centres undefined) [Sotalol hydrochloride], the parasite growth worked out at 108 ± 6.9%. `CNc1cc(OC)c(C(=O)NC2CCN(Cc3ccccc3)C2C)cc1Cl` (centres undefined) [Nemonapride] gave a parasite growth of 95.4 ± 2.2%.

Molecule `CNS(=O)(=O)Cc1ccc2[nH]cc(CCN(C)C)c2c1` [Sumatriptan succinate] yielded a parasite growth of 76.2 ± 11%.

`O=S(=O)(c1cccc2cnccc12)N1CCCNCC1` [Fasudil hydrochloride] gave a parasite growth of 90.6 ± 21%. `COc1ccc2c(c1OC)C(=O)O[C@@H]2[C@H]1c2c(cc3c(c2OC)OCO3)CCN1C` [Noscapine hydrochloride] gave a parasite growth of 129 ± 27%. With `CCCCC#Cc1nc(NC)c2ncn([C@@H]3O[C@H](CO)[C@@H](O)[C@H]3O)c2n1` the figure was 143 ± 8.2%; with `NC(=O)N1c2ccccc2CC(O)c2ccccc21` (centres undefined) [Licarbazepine], 122 ± 9.9%; with `CC[C@H](CO)Nc1nc(Nc2cccc(-c3ccccn3)c2)c2ncn(C(C)C)c2n1` [(R)-DRF053 dihydrochloride], 32.4 ± 16%.

In turn, `N[C@@H](CSC(c1ccccc1)(c1ccccc1)c1ccccc1)C(=O)O` [S-Trityl-L-cysteine] returned a parasite growth of 118 ± 8.6%. For the molecule `O=C(O)c1ccccc1Nc1cccc(OCc2ccc3ccccc3n2)c1` [SR 2640 hydrochloride], the parasite growth amounted to 135 ± 9.3%. The molecule `CCCCCCCC/C=C\CCCCCCCC(=O)NCCO` [Oleylethanolamide] gave a parasite growth of 135 ± 21%. The molecule `COc1ccc(/C=C/C(=O)Nc2ccccc2C(=O)O)cc1OC` [Tranilast] showed a parasite growth of 111 ± 30%. With `Nc1nc(Nc2ccccc2)nc2c1ncn2[C@@H]1O[C@H](CO)[C@@H](O)[C@H]1O`, the parasite growth was found to be 123 ± 7.1%. As to `O=c1cc(-c2ccc(O)cc2)oc2cc(O)cc(O)c12` [Apigenin], the parasite growth worked out at 102 ± 21%. Take `O=C1c2ccccc2CCC1CNCCc1ccc(O)cc1` (centres undefined) [HEAT hydrochloride]: the parasite growth is 68.1 ± 13%. With `Clc1cccc(Nc2nnc(-c3ccccc3)c3ccccc23)c1` the figure was 143.2 ± 1.4%. In the case of `CCCCCCNC(=O)Nc1ccc(S(=O)(=O)Nc2ccc(CCNC[C@H](O)COc3ccc(O)cc3)cc2)cc1`, the parasite growth came to 170 ± 26%.

In turn, `Cc1ccc(/C(=C\CN2CCCC2)c2ccccn2)cc1` [trans-Triprolidine hydrochloride] gave a parasite growth of 96.7 ± 39%. Turning to `CC1(C)CCC(C)(C)c2cc(C3(c4ccc(C(=O)O)cc4)OCCO3)ccc21`, the parasite growth was 115 ± 34%. `NC(=O)OCC(COC(N)=O)c1ccccc1` [Felbamate]: the parasite growth was 85.9 ± 60%. The result for `N#C/C(=C\c1ccc(O)c(O)c1)C(=O)OCCc1cccs1` reads 132 ± 15%; that for `CN1[C@@H]2CC[C@H]1C[C@@H](OC(=O)c1c[nH]c3ccccc13)C2` [Tropisetron hydrochloride], 106 ± 3.1%. As to `NCCNC(=O)c1ccc(Cl)cn1` [Lazabemide hydrochloride], the parasite growth amounted to 109 ± 28%. The result for `COc1ccc(CC(C)NCC(O)c2ccc(O)c(NC=O)c2)cc1` (centres undefined) [Formoterol hemifumarate] reads 126 ± 5.6%; that for `O=S1(=O)c2cccc3cccc(c23)N1CCCN1CCN(c2ccc(F)cc2)CC1` [Fananserin], 130 ± 14%; that for `CCCCC[C@H](O)/C=C/[C@H]1[C@H](O)CC(=O)[C@@H]1C/C=C\CCCC(=O)O` [Prostaglandin E2], 122 ± 1.1%. `Cc1ccc2c(c1)C(=O)C1(O)CCN(c3ccccc3)C1=N2` (racemic) [(±)-Blebbistatin] came in with a parasite growth of 161 ± 15%.

Take `NS(=O)(=O)c1cc2c(cc1Cl)NC(C1CC3C=CC1C3)NS2(=O)=O` (centres undefined) [Cyclothiazide]: the parasite growth worked out at 118 ± 1.8%. Regarding `Oc1ccc(-c2nc3cc(O)cc(Br)c3o2)cc1`, the parasite growth stood at 134 ± 20%. Molecule `N[C@H](C(=O)O)c1cc(O)cc(O)c1` displayed a parasite growth of 119 ± 4.9%. Molecule `NC[C@@H]1O[C@H](C23CC4CC(CC(C4)C2)C3)Cc2c1ccc(O)c2O` showed a parasite growth of 89.5 ± 18%.
